From PubChem BioAssay (NCI)
The panel holds about 79,000 compounds, 15% with a hit somewhere; the sample as a whole holds those more often. Cut-off read from the data, not from the text of the source: active = growth inhibition above about 70%; inactive = the rest.

Experiments:
[1] = NCI Yeast Anticancer Drug Screen. Data for the rad50 strain (AID 155);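 note: 0% = growth of vehicle-only cultures of the same strain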; settings: S. cerevisiae rad50 strain growth inhibition; at 50.0 µM; active compounds read high
Procedure, shortened: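 DNA repair mutant yeast, compound exposure, growth read-out; inhibition is taken relative to vehicle.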

[2] = NCI Yeast Anticancer Drug Screen. Data for the mec2-1 strain (AID 157); settings: S. cerevisiae mec2-1 strain, at 50.0 µM, active compounds read high
Procedure, shortened: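 Using mec2-1 yeast: add compound, measure growth, express inhibition versus vehicle-treated cultures.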

[3] = NCI Yeast Anticancer Drug Screen. Data for the sgs1 mgt1 strain (AID 161);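 note: 0% = growth of cultures given vehicle only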; settings: S. cerevisiae sgs1 mgt1 strain, at 50.0 µM, active compounds read high
Procedure, shortened: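 This yeast growth screen uses a strain with defined DNA-repair lesions; compound-treated growth is compared with vehicle-treated growth.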

[4] = NCI Yeast Anticancer Drug Screen. Data for the cln2 rad14 strain (AID 165);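 note: 0% = growth equal to vehicle treated cultures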; settings: S. cerevisiae cln2 rad14 strain, at 50.0 µM, active compounds read high
Procedure, shortened: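 Yeast strain cln2 rad14, bearing defects in cell cycle control and DNA repair, serves as the test system; values reflect growth inhibition compared with vehicle.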

[5] = NCI Yeast Anticancer Drug Screen. Data for the bub3 strain (AID 167); settings: S. cerevisiae bub3 mutant strain, at 50.0 µM, active compounds read high
Procedure, shortened: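 In this screen, a yeast mutant lacking normal mitotic checkpoint function is challenged with compound. Relative growth versus vehicle gives the inhibition value.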

[6] = NCI Yeast Anticancer Drug Screen. Data for the mlh1 rad18 strain (AID 175); settings: S. cerevisiae mlh1 rad18 strain growth inhibition; at 50.0 µM; active compounds read high
Procedure, shortened: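 Steps: expose repair-defective yeast to compound; measure growth; express inhibition against vehicle-treated controls.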

Measured: growth inhibition

N#CCCN(CCC#N)c1ccc(C=O)cc1
inactive: [1] 20.3% | [2] 8.05% | [3] 17.2% | [4] -4.25% | [5] 26.6% | [6] 13.6%

N#Cc1nnn2c1nc(N)c1c(Cl)cccc12
inactive: [1] 0.75% | [2] -17.1% | [3] -4.6% | [4] -0.05% | [5] -11.8% | [6] -8.35%

COC(=O)NC(=O)CCC(=O)O
inactive: [1] -0.15% | [2] -2.8% | [3] 0.95% | [4] -45.3% | [5] 7% | [6] 12.8%

Nc1nnc2c(=O)[nH]cnc2n1
inactive: [1] 2.25% | [2] -8.8% | [3] -29.2% | [4] -14.4% | [5] -12.2% | [6] -7.35%

CCCC(=O)Nc1ccc2c(ccn2COC)c1
inactive: [1] -37.2% | [2] -2.2% | [3] -2.05% | [4] 8.7% | [5] 8.45% | [6] -18.2%

COC1OC(COC(=O)Nc2ccccc2)C2OC12 (stereo unspecified)
inactive: [1] 8.45% | [2] 2.8% | [3] 24.6% | [4] -55.4% | [5] -10% | [6] 1.25%

Oc1ccccc1C=Nc1ccc(N2CCOCC2)cc1
inactive: [1] 2.65% | [2] -3.7% | [3] 10.1% | [4] -4.2% | [5] 2.05% | [6] -2.35%

O=C(c1ccccc1)c1cccc(C(=O)c2ccccc2)n1
inactive: [1] -7.5% | [2] -12.7% | [3] -17.7% | [4] 1.9% | [5] -13.8% | [6] -8.55%

COc1cc2c(cc1OC)C(CS(C)=O)Cc1cc(OC)c(OC)cc1N(C)CCC2 (stereo unspecified)
inactive: [1] 10.5% | [2] 19.4% | [3] 14.2% | [4] 10.6% | [5] -1.55% | [6] 29.9%

c1ccc2c(c1)CSc1ccccc1-2
inactive: [1] 9.8% | [2] -8.9% | [3] -6.4% | [4] -12.2% | [5] 7% | [6] -3.65%

CCCCCCCCCCCCSC1=C(OC)C(=O)C(OC)=C(OC)C1=O
inactive: [1] 33.5% | [2] 13.8% | [3] 26.6% | [4] -5.2% | [5] -1.35% | [6] 16.5%

CCOc1ccccc1C1=CCCCCC1
inactive: [1] -0.65% | [2] -5% | [3] -9% | [4] -24.6% | [5] -10% | [6] 1.3%

CC(C)c1ccc(/C=C/C(=O)c2ccc([N+](=O)[O-])cc2)cc1
inactive: [1] 9.75% | [2] 2.2% | [3] 11.7% | [4] -13.3% | [5] 20.9% | [6] 3.15%

CCN(c1ccccc1)c1ncnc2nc[nH]c12
inactive: [1] 6.75% | [2] 0.75% | [3] -1.75% | [4] -28.9% | [5] 19.9% | [6] -5.5%

C=CCNC(=O)N(CCCCC(NC(C)=O)C(=O)NCc1ccccc1)Cc1ccccc1 (stereo unspecified)
inactive: [1] 11.7% | [2] 6.55% | [3] -12.7% | [4] 11.5% | [5] 16.4% | [6] 11.9%

NC(N)=NCCCCC(=O)Nc1ccc(S(N)(=O)=O)cc1
inactive: [1] 6.15% | [2] -0.65% | [3] -13.2% | [4] -6.15% | [5] -3.75% | [6] -19.2%

CC1=CC(=O)CC(C(C)C)C1 (stereo unspecified)
inactive: [1] 15.5% | [2] -7.5% | [3] 22.8% | [4] -5.95% | [5] 1.95% | [6] 5.2%

Cc1ccc(S(=O)(=O)OCCN2C(=O)CCC2=O)cc1
inactive: [1] 12.8% | [2] 8.8% | [3] 4.65% | [4] 9.5% | [5] -0.95% | [6] 15.8%

C(#Cc1ccccc1)SC1=C(c2ccccc2)S/C(=C(\SC#Cc2ccccc2)c2ccccc2)S1
inactive: [1] 9.6% | [2] 7.7% | [3] -29.4% | [4] 10.9% | [5] -21.1% | [6] -30.8%

O=C(O)CCC(=O)Nc1ccc(F)cc1
inactive: [1] 9.9% | [2] 26.6% | [3] 4.7% | [4] -86.3% | [5] 7.3% | [6] 1%

Cc1ccc(S(=O)(=O)NCc2cccc([N+](=O)[O-])c2)cc1
inactive: [1] 6.25% | [2] -15.8% | [3] -13.6% | [4] 19% | [5] 18.2% | [6] 14.8%

O=S(=O)(CCc1ccccc1)c1nc2ccccc2s1
inactive: [1] -1.5% | [2] -1.85% | [3] -2.8% | [4] -11.9% | [5] -37.5% | [6] -11.5%

CCCN/C=C1\CC(=O)N(C)C1=O
inactive: [1] 5.15% | [2] 8.45% | [3] 2.5% | [4] -33.7% | [5] 6.4% | [6] 11.2%

C[C@H](CCC(=O)O)[C@H]1CC[C@H]2[C@@H]3CC[C@@H]4C[C@H](O)CC[C@]4(C)[C@H]3CC[C@]12C
inactive: [1] 40% | [2] 31.4% | [3] 10% | [4] 0.75% | [5] 25.8% | [6] 23.6%

COCOc1ccc(-c2ccc(O)cc2)cc1
inactive: [1] 10.8% | [2] 9.95% | [3] 0% | [4] -47.2% | [5] 18.9% | [6] 5.15%

Cc1cc2c(cc1C)NC1=C(N2)OC(c2ccc(Cl)cc2)C1=O (stereo unspecified)
inactive: [1] 19.9% | [2] 16.2% | [3] 44.6% | [4] 2% | [5] 21.1% | [6] 44.1%

CC(=O)Nc1ccc(NC(=O)Nc2cc(Cl)ccc2C)cc1
inactive: [1] 14.3% | [2] 5.05% | [3] 0.7% | [4] 13.1% | [5] 17.8% | [6] 5.1%

c1ccc(CN2CCCNCC2)cc1
inactive: [1] 9.55% | [2] -1.4% | [3] -0.25% | [4] -11.8% | [5] 4.7% | [6] -0.05%

O=C1NC=NC1c1ccccc1 (stereo unspecified)
inactive: [1] -2.25% | [2] -10.4% | [3] -9.9% | [4] -24.8% | [5] -3.65% | [6] -11.5%

Cc1ccc(C(C)C)c(OC2OC(C(=O)O)C(O)C(O)C2O)c1 (stereo unspecified)
inactive: [1] 5.95% | [2] 13.9% | [3] -9% | [4] -33.7% | [5] 10.9% | [6] -10.4%

CCOC(=O)/C(=C\c1ccc(OCc2ccccc2)c(OC)c1)C(=O)c1ccccc1
inactive: [1] 15.6% | [2] -9.55% | [3] 8.3% | [4] -5.15% | [5] -13.4% | [6] -15.3%

CC(NC(=O)C(C)(C)C)c1ccc(-c2ccccc2)cc1 (stereo unspecified)
inactive: [1] 11.8% | [2] 29.6% | [3] 9.2% | [4] 12.6% | [5] 2% | [6] 10.8%

CC(=O)OCC1OC(OC(C)=O)C(N)C(OC(C)=O)C1OC(C)=O (stereo unspecified)
inactive: [1] 2.15% | [2] 11.8% | [3] 11.9% | [4] 9.05% | [5] -15.9% | [6] 19.4%

N#Cc1cccc(CC(O)(c2ccccc2)c2ccccc2)c1
inactive: [1] 19.6% | [2] 19.9% | [3] 5.1% | [4] 11% | [5] 20.5% | [6] 18.4%

CN(C)CCNC(=O)c1cccc(N(C)C(=O)c2ccccc2)c1[N+](=O)[O-]
inactive: [1] 6.65% | [2] -9.45% | [3] 6.5% | [4] 17.6% | [5] 7.05% | [6] 3.15%

C1CC(CCC2CCNCC2)CCN1
inactive: [1] 1.6% | [2] 1.15% | [3] 4.15% | [4] -13.4% | [5] 11.7% | [6] 1.55%

CN(C)P(=O)(Nc1ccc(Cl)cc1)Nc1ccc(Cl)cc1
inactive: [1] 11.7% | [2] -1.9% | [3] 2.1% | [4] 3.9% | [5] 12.7% | [6] 7.5%

CN1CCCCCC1
inactive: [1] -8.05% | [2] -8.45% | [3] 5.95% | [4] -4.95% | [5] -10.9% | [6] -0.85%

O=c1cc(-c2ccccc2)[nH]c2ncccc12
inactive: [1] -37.5% | [2] -48.6% | [3] -37.1% | [4] -9.4% | [5] -19.8% | [6] -65.8%

O=C(O)CNCc1ccccc1
inactive: [1] 2.85% | [2] 22.5% | [3] 14.6% | [4] -4.45% | [5] 16.4% | [6] -15.3%

CCC(C)CCC(C)(O)CC (stereo unspecified)
inactive: [1] 9.7% | [2] -9.9% | [3] -5.4% | [4] -43.1% | [5] 16.2% | [6] 1.35%
